Measurements taken from the supplement of paper PMC10849652.
Targets with a hit are over-represented here; the source holds about 7,900 in all. About 0.6% of all pairs of compound and target were hits.

Columns and labels:
Experiment in all cases: log2 fold change, soluble protein after heating vs DMSO (PISA); higher = thermal stabilisation; K562 cells, 10 uM, 30 min; active = over 0.2 and 3.5 SD of the protein, either way, in both replicates (recomputed)
[1] = compound: COC1=CC=C(C=C1)CN2C=CC3=C2C=C(C=C3)C(=O)NO
How it was run: (§1)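 K562 cells at 2×10^6 cells/mL were given 10 μM compound for 30 min. Aliquots then went through 3 min of heating across 48°C-58°C, were pooled, and were extracted in PBS with 0.5% NP-40 at 4°C, and the supernatant after 21,000xg for 90 min was quantified by TMTpro 16plex LC-MS/MS with channel sums equalised. Thermal stability relative to control samples, from duplicates, is given as log2 fold change.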

filanesib = compound: CON(C)C(=O)N1N=C(c2cc(F)ccc2F)S[C@@]1(CCCN)c1ccccc1 [filanesib]
How it was run: as §1

zotarolimus = compound: CO[C@H]1C[C@@H]2CC[C@@H](C)[C@@](O)(O2)C(=O)C(=O)N2CCCC[C@H]2C(=O)O[C@H]([C@H](C)C[C@@H]2CC[C@H](n3cnnn3)[C@H](OC)C2)CC(=O)[C@H](C)/C=C(\C)[C@@H](O)[C@@H](OC)C(=O)[C@H](C)C[C@H](C)/C=C/C=C/C=C/1C [zotarolimus]
How it was run: as §1

idasanutlin = compound: COc1cc(C(=O)O)ccc1NC(=O)[C@@H]1N[C@@H](CC(C)(C)C)[C@](C#N)(c2ccc(Cl)cc2F)[C@H]1c1cccc(Cl)c1F [idasanutlin]
How it was run: as §1

alisertib = compound: COc1cc(Nc2ncc3c(n2)-c2ccc(Cl)cc2C(c2c(F)cccc2OC)=NC3)ccc1C(=O)O [alisertib]
How it was run: as §1

[2] = compound: COc1cc2nc(-c3cc(F)ccc3O)nc(N[C@@H]3CNC[C@H]3C(C)(C)O)c2cc1OC
How it was run: as §1

gefitinib = compound: COc1cc2ncnc(Nc3ccc(F)c(Cl)c3)c2cc1OCCCN1CCOCC1 [gefitinib]
How it was run: as §1

[3] = compound: COc1cccc2cc(-c3nc([C@H]4CC[C@H](C(=O)O)CC4)n4ncnc(N)c34)[nH]c12
How it was run: as §1

lapatinib = compound: CS(=O)(=O)CCNCc1ccc(-c2ccc3ncnc(Nc4ccc(OCc5cccc(F)c5)c(Cl)c4)c3c2)o1 [lapatinib]
How it was run: as §1

[4] = compound: CS(=O)(=O)c1ccc(-c2cnc(N)c(C(=O)Nc3ccccc3)n2)cc1
How it was run: as §1

crizotinib = compound: C[C@@H](Oc1cc(-c2cnn(C3CCNCC3)c2)cnc1N)c1c(Cl)ccc(F)c1Cl [crizotinib]
How it was run: as §1

[5] = compound: C[C@@H]1COCCN1C2=NC(=NC(=C2)C3(CC3)S(=O)(=O)C)C4=C5C=CNC5=CC=C4
How it was run: as §1

[6] = compound: C[C@H](C1=CC=C(C=C1)C(=O)NC2=C3C=CNC3=NC=C2)N
How it was run: as §1

duvelisib = compound: C[C@H](Nc1ncnc2nc[nH]c12)c1cc2cccc(Cl)c2c(=O)n1-c1ccccc1 [duvelisib]
How it was run: as §1

gandotinib = compound: Cc1cc(Nc2cc(CN3CCOCC3)c3nc(C)c(Cc4ccc(Cl)cc4F)n3n2)n[nH]1 [gandotinib]
How it was run: as §1

tozasertib = compound: Cc1cc(Nc2cc(N3CCN(C)CC3)nc(Sc3ccc(NC(=O)C4CC4)cc3)n2)n[nH]1 [tozasertib]
How it was run: as §1

[7] = compound: Cc1cc(SCc2sc(-c3ccc(C(F)(F)F)cc3)nc2C)ccc1OCC(=O)O
How it was run: as §1

doramapimod = compound: Cc1ccc(-n2nc(C(C)(C)C)cc2NC(=O)Nc2ccc(OCCN3CCOCC3)c3ccccc23)cc1 [doramapimod]
How it was run: as §1

ispinesib = compound: Cc1ccc(C(=O)N(CCCN)[C@@H](c2nc3cc(Cl)ccc3c(=O)n2Cc2ccccc2)C(C)C)cc1 [ispinesib]
How it was run: as §1

pictilisib = compound: CS(=O)(=O)N1CCN(Cc2cc3nc(-c4cccc5[nH]ncc45)nc(N4CCOCC4)c3s2)CC1 [pictilisib]
How it was run: as §1

Measured: log2 fold change

CLCN3 isoform 2 (UniProt P51790)
UniProt P51790, sequence (P51790 whole entry, looked up): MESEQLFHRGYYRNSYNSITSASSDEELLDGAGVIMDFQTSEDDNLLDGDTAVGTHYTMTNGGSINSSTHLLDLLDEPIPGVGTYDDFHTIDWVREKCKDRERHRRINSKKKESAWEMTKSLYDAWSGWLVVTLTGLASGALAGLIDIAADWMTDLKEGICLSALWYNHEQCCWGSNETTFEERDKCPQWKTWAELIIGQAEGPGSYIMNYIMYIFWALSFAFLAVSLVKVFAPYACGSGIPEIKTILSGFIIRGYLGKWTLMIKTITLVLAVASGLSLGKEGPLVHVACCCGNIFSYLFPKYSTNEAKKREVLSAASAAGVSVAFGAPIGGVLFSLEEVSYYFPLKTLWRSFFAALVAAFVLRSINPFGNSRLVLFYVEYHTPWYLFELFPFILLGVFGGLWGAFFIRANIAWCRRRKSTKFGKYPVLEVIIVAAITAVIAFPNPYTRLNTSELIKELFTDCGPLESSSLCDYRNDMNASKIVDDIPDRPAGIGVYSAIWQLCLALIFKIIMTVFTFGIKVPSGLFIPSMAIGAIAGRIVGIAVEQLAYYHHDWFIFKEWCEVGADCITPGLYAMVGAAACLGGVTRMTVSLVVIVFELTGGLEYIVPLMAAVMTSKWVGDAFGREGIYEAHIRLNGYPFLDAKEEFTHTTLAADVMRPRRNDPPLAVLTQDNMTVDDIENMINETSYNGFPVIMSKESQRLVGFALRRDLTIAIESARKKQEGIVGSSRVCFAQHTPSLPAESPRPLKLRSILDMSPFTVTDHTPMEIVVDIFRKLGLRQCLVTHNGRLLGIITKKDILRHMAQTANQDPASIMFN
inactive: [1] 0.057 | filanesib -0.151 | zotarolimus -0.031 | idasanutlin -0.008 | alisertib 0.03 | [2] -0.064 | gefitinib -0.015 | [3] 0.04 | lapatinib 0.008 | [4] -0.008 | crizotinib -0.074 | [5] 0.09 | [6] -0.142 | duvelisib 0.015 | gandotinib 0.02 | tozasertib 0.002 | [7] -0.011 | doramapimod 0.009 | ispinesib -0.25

CDC123 (UniProt O75794)
UniProt O75794, sequence (O75794 whole entry, looked up): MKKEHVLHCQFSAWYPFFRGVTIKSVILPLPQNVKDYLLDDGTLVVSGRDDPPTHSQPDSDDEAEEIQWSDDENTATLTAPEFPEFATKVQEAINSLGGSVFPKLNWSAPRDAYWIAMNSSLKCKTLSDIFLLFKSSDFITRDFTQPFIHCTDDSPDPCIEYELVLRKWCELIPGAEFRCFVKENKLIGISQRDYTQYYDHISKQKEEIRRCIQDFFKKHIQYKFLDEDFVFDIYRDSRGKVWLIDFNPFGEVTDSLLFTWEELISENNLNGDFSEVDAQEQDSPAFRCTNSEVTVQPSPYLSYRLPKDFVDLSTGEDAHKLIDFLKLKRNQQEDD
active: crizotinib -0.246
inactive: [1] 0.005 | filanesib -0.043 | zotarolimus -0.016 | idasanutlin 0.032 | alisertib -0.048 | [2] 0.024 | gefitinib -0.057 | [3] 0.001 | lapatinib 0.017 | pictilisib -0.027 | [4] -0.001 | [5] 0.074 | [6] -0.032 | duvelisib 0.159 | gandotinib 0.044 | tozasertib -0.049 | [7] 0.115 | doramapimod 0.003 | ispinesib 0.013

CLTB (UniProt P09497)
UniProt P09497, sequence (P09497 whole entry, looked up): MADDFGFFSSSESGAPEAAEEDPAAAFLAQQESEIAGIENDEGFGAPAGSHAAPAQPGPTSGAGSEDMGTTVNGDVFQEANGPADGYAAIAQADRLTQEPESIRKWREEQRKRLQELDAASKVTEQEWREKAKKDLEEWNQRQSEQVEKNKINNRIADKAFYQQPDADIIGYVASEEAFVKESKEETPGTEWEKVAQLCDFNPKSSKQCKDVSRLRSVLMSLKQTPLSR
active: [1] 0.263
inactive: filanesib -0.053 | zotarolimus -0.006 | idasanutlin -0.02 | alisertib -0.106 | [2] 0 | gefitinib 0.017 | [3] 0.028 | lapatinib -0.014 | [4] -0.058 | crizotinib 0.007 | [5] -0.004 | [6] -0.047 | duvelisib -0.035 | gandotinib 0.026 | tozasertib -0.011 | [7] -0.056 | doramapimod -0.012 | ispinesib 0.085

CLPTM1L (UniProt Q96KA5)
UniProt Q96KA5, sequence (Q96KA5 whole entry, looked up): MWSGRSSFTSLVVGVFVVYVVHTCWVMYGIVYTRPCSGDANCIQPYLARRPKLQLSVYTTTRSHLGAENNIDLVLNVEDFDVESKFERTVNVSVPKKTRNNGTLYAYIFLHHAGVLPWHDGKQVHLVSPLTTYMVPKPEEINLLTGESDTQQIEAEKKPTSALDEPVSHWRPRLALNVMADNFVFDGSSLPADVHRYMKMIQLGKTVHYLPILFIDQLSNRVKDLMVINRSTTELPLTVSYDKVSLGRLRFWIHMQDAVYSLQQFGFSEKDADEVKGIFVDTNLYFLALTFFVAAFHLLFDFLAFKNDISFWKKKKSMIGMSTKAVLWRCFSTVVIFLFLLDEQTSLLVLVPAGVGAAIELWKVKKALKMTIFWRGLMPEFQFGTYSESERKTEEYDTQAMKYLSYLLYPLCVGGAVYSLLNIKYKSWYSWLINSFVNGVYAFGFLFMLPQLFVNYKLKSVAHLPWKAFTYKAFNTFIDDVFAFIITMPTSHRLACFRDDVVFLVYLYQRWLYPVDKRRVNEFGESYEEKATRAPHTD
active: gandotinib -0.268 | ispinesib -0.326
inactive: [1] -0.053 | filanesib -0.114 | zotarolimus -0.095 | idasanutlin -0.141 | alisertib -0.032 | [2] -0.08 | gefitinib -0.007 | [3] 0.065 | lapatinib -0.02 | [4] 0.036 | crizotinib -0.08 | [5] 0.025 | [6] -0.013 | duvelisib 0.047 | tozasertib 0.012 | [7] 0 | doramapimod -0.012

C9orf72 (UniProt Q96LT7)
UniProt Q96LT7, sequence (Q96LT7 whole entry, looked up): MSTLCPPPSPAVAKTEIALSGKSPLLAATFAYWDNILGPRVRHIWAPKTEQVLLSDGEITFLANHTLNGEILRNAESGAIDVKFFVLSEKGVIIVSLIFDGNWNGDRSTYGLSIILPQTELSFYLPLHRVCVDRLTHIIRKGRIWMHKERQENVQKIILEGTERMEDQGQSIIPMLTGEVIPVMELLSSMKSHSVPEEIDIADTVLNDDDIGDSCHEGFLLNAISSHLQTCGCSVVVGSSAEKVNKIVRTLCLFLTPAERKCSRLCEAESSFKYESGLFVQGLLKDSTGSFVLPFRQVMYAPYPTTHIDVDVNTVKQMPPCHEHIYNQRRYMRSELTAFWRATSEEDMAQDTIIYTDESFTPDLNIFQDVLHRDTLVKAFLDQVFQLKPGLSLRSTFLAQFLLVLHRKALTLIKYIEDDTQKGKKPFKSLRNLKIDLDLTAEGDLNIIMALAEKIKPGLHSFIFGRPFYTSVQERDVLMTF
inactive: [1] -0.06 | filanesib -0.054 | zotarolimus -0.115 | idasanutlin -0.026 | alisertib 0.062 | [2] -0.013 | gefitinib -0.034 | [3] -0.062 | lapatinib 0.062 | pictilisib -0.015 | [4] 0.058 | crizotinib -0.134 | [5] -0.024 | [6] -0.048 | duvelisib 0.008 | tozasertib -0.019 | [7] 0.057 | doramapimod 0.01 | ispinesib 0.04
active: gandotinib -0.313

CHKA (UniProt P35790)
UniProt P35790, sequence (P35790 whole entry, looked up): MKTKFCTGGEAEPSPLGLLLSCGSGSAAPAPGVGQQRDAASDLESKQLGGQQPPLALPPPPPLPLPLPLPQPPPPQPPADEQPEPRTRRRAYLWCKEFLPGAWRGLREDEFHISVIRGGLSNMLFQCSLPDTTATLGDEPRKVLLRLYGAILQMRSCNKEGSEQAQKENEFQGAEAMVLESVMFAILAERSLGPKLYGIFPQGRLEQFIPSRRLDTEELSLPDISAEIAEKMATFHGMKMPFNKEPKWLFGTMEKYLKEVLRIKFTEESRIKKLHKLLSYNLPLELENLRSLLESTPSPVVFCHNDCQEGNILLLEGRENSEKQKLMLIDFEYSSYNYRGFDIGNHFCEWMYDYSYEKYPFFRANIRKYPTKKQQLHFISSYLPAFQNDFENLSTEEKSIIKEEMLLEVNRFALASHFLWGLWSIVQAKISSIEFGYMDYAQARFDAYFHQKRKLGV
inactive: [1] -0.021 | filanesib 0.02 | zotarolimus -0.148 | idasanutlin -0.009 | alisertib -0.032 | [2] 0.065 | gefitinib -0.016 | [3] 0.004 | lapatinib -0.013 | pictilisib 0.041 | [4] -0.022 | crizotinib 0.075 | [5] -0.034 | [6] 0.046 | duvelisib -0.002 | gandotinib 0.009 | tozasertib -0.013 | [7] -0.012 | doramapimod -0.011 | ispinesib 0.048

CEPT1 (UniProt Q9Y6K0)
inactive: [1] 0.029 | filanesib -0.277 | zotarolimus -0.095 | idasanutlin -0.142 | alisertib 0.009 | [2] 0.022 | gefitinib -0.025 | [3] 0.036 | lapatinib 0.095 | pictilisib 0.011 | [4] 0.055 | crizotinib -0.226 | [5] 0.146 | [6] 0.042 | duvelisib -0.022 | gandotinib -0.268 | tozasertib -0.019 | [7] 0.047 | doramapimod 0.021 | ispinesib -0.214

CDCA2 (UniProt Q69YH5)
UniProt Q69YH5, sequence (Q69YH5 whole entry, looked up): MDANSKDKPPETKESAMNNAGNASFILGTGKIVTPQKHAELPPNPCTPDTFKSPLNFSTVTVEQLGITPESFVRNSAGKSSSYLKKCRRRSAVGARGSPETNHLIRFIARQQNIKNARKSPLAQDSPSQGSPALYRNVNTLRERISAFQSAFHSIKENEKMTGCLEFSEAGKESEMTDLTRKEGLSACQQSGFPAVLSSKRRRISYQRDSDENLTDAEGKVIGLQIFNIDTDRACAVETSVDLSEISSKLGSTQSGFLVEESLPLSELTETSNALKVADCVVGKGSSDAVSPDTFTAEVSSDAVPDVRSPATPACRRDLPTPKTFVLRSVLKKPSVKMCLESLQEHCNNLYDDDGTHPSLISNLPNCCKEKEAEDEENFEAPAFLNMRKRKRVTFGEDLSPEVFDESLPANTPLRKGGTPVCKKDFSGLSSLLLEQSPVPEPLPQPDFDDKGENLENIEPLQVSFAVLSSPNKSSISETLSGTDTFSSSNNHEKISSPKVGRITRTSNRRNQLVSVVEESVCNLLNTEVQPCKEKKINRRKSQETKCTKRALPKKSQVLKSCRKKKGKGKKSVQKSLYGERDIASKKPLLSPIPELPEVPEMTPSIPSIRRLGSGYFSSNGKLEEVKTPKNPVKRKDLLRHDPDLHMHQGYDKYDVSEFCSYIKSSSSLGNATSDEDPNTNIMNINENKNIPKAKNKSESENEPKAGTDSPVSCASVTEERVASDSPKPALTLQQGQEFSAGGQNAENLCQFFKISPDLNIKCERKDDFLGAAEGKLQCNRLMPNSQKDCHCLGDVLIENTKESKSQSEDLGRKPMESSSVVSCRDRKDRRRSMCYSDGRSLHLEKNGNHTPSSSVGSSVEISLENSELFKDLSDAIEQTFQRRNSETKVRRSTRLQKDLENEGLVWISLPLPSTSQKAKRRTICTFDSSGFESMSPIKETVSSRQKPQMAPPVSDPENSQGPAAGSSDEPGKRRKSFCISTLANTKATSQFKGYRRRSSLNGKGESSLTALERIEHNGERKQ
inactive: [1] 0.278 | filanesib -0.036 | zotarolimus -0.04 | idasanutlin 0.018 | alisertib 0.585 | [2] -0.079 | gefitinib 0.109 | [3] -0.011 | lapatinib 0.204 | pictilisib -0.127 | [4] 0.161 | crizotinib 0.025 | [5] 0.041 | [6] -0.021 | gandotinib 0.098 | tozasertib -0.159 | doramapimod 0.088 | ispinesib -0.04

CHCHD1 (UniProt Q96BP2)
inactive: [1] 0.037 | filanesib -0.017 | zotarolimus -0.001 | idasanutlin 0.082 | alisertib -0.077 | [2] -0.198 | gefitinib -0.042 | [3] 0.161 | lapatinib -0.055 | pictilisib -0.193 | [4] -0.115 | [5] -0.203 | [6] -0.067 | duvelisib -0.061 | gandotinib -0.085 | tozasertib -0.045 | [7] 0.036 | doramapimod -0.087 | ispinesib 0.06
active: crizotinib -0.54

CLPP (UniProt Q16740)
UniProt Q16740, sequence (Q16740 whole entry, looked up): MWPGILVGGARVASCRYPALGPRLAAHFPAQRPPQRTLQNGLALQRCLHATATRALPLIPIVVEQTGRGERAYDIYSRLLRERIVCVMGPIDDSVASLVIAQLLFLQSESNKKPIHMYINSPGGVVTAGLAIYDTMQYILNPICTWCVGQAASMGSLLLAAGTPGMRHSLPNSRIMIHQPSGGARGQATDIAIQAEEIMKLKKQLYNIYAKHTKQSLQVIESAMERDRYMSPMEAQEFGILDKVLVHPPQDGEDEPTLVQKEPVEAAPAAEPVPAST
active: crizotinib 0.348
inactive: [1] -0.03 | filanesib -0.017 | zotarolimus 0 | idasanutlin -0.038 | alisertib -0.091 | [2] 0.011 | gefitinib 0.01 | [3] 0.021 | lapatinib -0.034 | [4] 0.05 | [5] 0.058 | [6] -0.025 | duvelisib 0.006 | gandotinib 0.008 | tozasertib -0.02 | [7] 0.017 | doramapimod 0.003 | ispinesib 0.105

CCDC59 (UniProt Q9P031)
UniProt Q9P031, sequence (Q9P031 whole entry, looked up): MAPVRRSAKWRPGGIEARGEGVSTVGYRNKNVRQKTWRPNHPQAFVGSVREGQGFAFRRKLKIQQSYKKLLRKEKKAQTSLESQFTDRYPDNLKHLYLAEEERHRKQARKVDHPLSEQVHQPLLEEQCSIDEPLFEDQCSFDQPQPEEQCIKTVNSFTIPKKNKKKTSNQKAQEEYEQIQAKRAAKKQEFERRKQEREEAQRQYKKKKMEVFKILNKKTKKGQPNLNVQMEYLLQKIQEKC
inactive: [1] 0.024 | filanesib 0.301 | zotarolimus -0.008 | idasanutlin 0.225 | alisertib -0.124 | [2] -0.013 | gefitinib -0.066 | [3] -0.054 | lapatinib -0.034 | pictilisib -0.234 | [4] 0.09 | crizotinib -0.084 | [5] 0 | [6] 0.389 | duvelisib -0.157 | gandotinib 0.186 | tozasertib 0.01 | [7] 0.006 | doramapimod 0.164 | ispinesib -0.136

CLSPN (UniProt Q9HAW4)
inactive: [1] -0.076 | filanesib 0.053 | zotarolimus -0.034 | idasanutlin 0.107 | alisertib 0.004 | [2] -0.111 | gefitinib -0.019 | [3] -0.018 | lapatinib 0.053 | [4] -0.028 | crizotinib 0.039 | [5] -0.04 | [6] -0.046 | duvelisib -0.045 | gandotinib 0.047 | tozasertib 0.049 | [7] -0.104 | doramapimod 0.001 | ispinesib 0.107

CLPX (UniProt O76031)
inactive: [1] 0.077 | filanesib -0.07 | zotarolimus -0.052 | idasanutlin -0.007 | alisertib -0.026 | [2] -0.017 | gefitinib 0.019 | [3] 0.021 | lapatinib 0.014 | [4] 0.061 | [5] 0.027 | [6] 0.004 | duvelisib 0.004 | gandotinib 0.003 | tozasertib -0.012 | [7] -0.05 | doramapimod -0.002 | ispinesib 0.018
active: crizotinib 0.291

CLCN3 (UniProt P51790)
active: ispinesib -0.549
inactive: [1] -0.158 | filanesib -0.12 | zotarolimus -0.099 | idasanutlin -0.095 | alisertib -0.016 | [2] 0.031 | gefitinib 0.045 | [3] 0.058 | lapatinib -0.06 | [4] -0.05 | crizotinib -0.191 | [5] 0.012 | [6] -0.003 | duvelisib 0.046 | gandotinib -0.062 | tozasertib 0.04 | [7] -0.006 | doramapimod -0.03

CERS2 (UniProt Q96G23)
UniProt Q96G23, sequence (Q96G23 whole entry, looked up): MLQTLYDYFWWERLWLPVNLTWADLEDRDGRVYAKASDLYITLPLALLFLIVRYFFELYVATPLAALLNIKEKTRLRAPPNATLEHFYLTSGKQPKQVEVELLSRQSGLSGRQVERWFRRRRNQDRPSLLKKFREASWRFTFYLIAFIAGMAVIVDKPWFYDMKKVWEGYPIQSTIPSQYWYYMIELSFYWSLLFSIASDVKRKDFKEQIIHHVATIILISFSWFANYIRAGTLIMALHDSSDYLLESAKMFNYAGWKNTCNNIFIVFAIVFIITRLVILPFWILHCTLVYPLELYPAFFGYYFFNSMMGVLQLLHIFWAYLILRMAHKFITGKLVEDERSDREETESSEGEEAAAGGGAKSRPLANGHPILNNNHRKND
active: pictilisib -0.262 | crizotinib -0.294 | ispinesib -0.466
inactive: [1] -0.045 | filanesib -0.117 | zotarolimus -0.062 | idasanutlin -0.047 | alisertib -0.129 | [2] -0.107 | gefitinib -0.095 | [3] -0.005 | lapatinib -0.03 | [4] -0.027 | [5] -0.054 | [6] -0.034 | duvelisib 0.036 | gandotinib -0.203 | tozasertib -0.049 | [7] -0.032 | doramapimod -0.04
